Reference: article PMC4336329 (PLoS ONE, 2015)
In all, about 310,000 compounds went through this assay and about 14,000 (4.5%) showed an effect of 50% or more. Effects have a minus sign here. What follows is part of a selection rich in strong results, with near analogues and random picks from the rest.

biological target: human ether-à-go-go-related gene (hERG) potassium channel (human, UniProt Q12809); assay: primary screen, population patch clamp on CHO cells stably expressing hERG; higher = less effect of the substance
Sequence (Q12809 whole entry, looked up): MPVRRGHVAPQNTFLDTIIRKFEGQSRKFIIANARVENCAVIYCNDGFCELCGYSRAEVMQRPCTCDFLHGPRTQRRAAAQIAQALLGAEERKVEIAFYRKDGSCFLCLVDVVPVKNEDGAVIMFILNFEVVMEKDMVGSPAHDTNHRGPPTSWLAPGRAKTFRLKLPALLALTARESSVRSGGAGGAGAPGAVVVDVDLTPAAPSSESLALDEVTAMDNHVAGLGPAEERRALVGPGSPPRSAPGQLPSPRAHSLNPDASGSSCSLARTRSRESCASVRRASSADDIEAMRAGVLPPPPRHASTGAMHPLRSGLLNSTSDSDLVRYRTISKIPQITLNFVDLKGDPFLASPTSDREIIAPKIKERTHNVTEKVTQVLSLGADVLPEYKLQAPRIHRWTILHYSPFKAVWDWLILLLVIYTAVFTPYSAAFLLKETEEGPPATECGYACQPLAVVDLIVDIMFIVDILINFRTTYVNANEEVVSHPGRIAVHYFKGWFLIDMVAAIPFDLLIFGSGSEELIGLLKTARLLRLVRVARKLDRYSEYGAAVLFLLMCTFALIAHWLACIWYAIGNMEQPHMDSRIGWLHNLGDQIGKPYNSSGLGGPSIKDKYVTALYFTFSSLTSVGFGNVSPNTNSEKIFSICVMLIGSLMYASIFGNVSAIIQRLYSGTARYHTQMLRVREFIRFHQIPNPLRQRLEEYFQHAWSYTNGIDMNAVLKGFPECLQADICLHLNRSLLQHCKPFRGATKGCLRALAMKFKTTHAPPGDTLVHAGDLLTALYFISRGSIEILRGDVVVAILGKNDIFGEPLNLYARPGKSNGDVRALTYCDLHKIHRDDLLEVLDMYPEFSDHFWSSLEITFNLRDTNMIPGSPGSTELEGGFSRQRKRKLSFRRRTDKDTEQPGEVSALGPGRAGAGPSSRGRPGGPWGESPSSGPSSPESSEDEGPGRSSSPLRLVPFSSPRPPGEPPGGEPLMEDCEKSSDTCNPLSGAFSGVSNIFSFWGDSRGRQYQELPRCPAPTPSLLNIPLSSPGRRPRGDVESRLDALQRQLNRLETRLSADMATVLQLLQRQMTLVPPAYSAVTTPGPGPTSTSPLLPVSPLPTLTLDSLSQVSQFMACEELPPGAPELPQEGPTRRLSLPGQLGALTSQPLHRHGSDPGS
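Further: peak tail current of the secondary pulse compared with the same well before compound.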

Compound	hERG current change (%, negative = inhibition) at 10uM [%]
O=C1c2cccc3c([N+](=O)[O-])ccc(c23)C(=O)N1c1ccc(Cl)cn1	0.201
CC1(C)C(CO)=CC(=O)C2=C1SCC(=O)N2	-16.3
O=c1ccc2cc(S(=O)(=O)N3CCN(c4cc(Cl)ccc4Cl)CC3)ccc2o1	-20.7
Cc1cc(S(=O)(=O)NCC(C)C)ccc1OCC(=O)NCC1CCCO1 (stereo not shown)	8.03
CN(Cc1ccccc1)C(=O)c1ccccc1NC(=O)c1ccccc1	-12.7
CCCCc1ncc(CN2CCC(n3nccc3NC(=O)c3ccccc3Cl)CC2)[nH]1	-40.3
S=C1NCCOCCNC(=S)NCCOCCOCCOCCN1	10.2
Cc1cc(NC(=O)C(=O)NCCN2CCN(S(C)(=O)=O)CC2)ccc1Br	-21.3
O=C(NCC1CC1)Nc1ccccc1F	18.8
CSc1nc2sc3c(c2c(=O)[nH]1)CC(C)(C)OC3	13.8
CCN1C(c2ccc(F)cc2)=CS/C1=C(\C#N)c1nnc2n1-c1ccccc1SC2	-58.9
CCOc1ccccc1OCCC(=O)OCC(=O)c1ccc[nH]1	-16.2
COc1ccc(NC(=O)c2cc(Cl)ccc2NC(=O)c2ccco2)c(OC)c1	-85.2
CCCCn1nnnc1SCC(=O)NNC(=O)C1CCCCC1	-1.79
Cc1ccc(S(=O)(=O)Nc2cc(C(=O)N3CCC4(CC3)OCCO4)ccc2N2CCCCC2)cc1	-51.3
Cc1cc(OC(C)C(=O)NCCN2CCOCC2)c2c(C)c(C)c(=O)oc2c1 (stereo not shown)	9.89
COc1ccccc1N1CCN(C(=O)C2CCCN(S(=O)(=O)c3ccc(C)cc3)C2)CC1 (stereo not shown)	-38.3
COc1ccc(CN(CCN)C2CC(C)N(C)CC2C)cc1.Cl (stereo not shown)	7.07
CCOc1ccccc1C(=O)NC1CC2CCCC(C1)N2Cc1ccccc1 (stereo not shown)	-54.5
CCc1cc(=O)oc2cc(C)c3c(C)coc3c12	16.3

Compound	hERG current change (%, negative = inhibition) at 10uM [%]
CCc1nnc(NC(=O)C2CCCN(S(=O)(=O)c3ccccc3)C2)s1 (stereo not shown)	5.15
CCOC(=O)C1CCN(C(=O)C2CCN(S(=O)(=O)c3cc(Cl)ccc3Cl)CC2)CC1	-30.1
CCN(CC)CC#CCOC(c1ccccc1)c1ccccc1.Cl	-43.3
Cn1c(=O)[nH]c(=O)c2c1nc(Br)n2CCCSc1nc2ccccc2o1	-66.8
Cc1cccc(OCCc2nnc(N)s2)c1C	15.2
O=C(NCCc1ccccc1)c1cc(-c2ccccc2)c(N2CCOCC2)s1	3.07
O=C(NCc1ccco1)/C(=C/c1ccc(Br)cc1)NC(=O)c1ccco1	0.657
CC(=O)c1ccc(NC(=O)CN(C)CC(=O)Nc2cccc(F)c2)cc1	-18.5
O=C(NCCc1ccc(Cl)cc1)C1CCN(S(=O)(=O)N2CCCC2)CC1	-52.3
Cc1cccnc1NC(=O)c1cccc(S(=O)(=O)N2CCCC2)c1	-8.13
CCOC(=O)NCc1ccc2c(c1)OCO2	19.7
O=C(CCSCc1cccc(Cl)c1)NCCc1ccc(Cl)cc1	4.09
COC(=O)C1=C(c2ccc(OC)c(OC)c2)C[C@@H]2CC[C@H]1N2C(=O)N1CCC(C)CC1	5.39
CCOC(=O)C1CCCN(C(=O)CCCn2nc(C)n3c(cc4sccc43)c2=O)C1 (stereo not shown)	-49.3
COc1ccc(NC(=O)c2ccco2)c(OC)c1	16.9
COc1ccc(-n2c(Cc3cc(=O)[nH]c(=O)[nH]3)nnc2SCC(=O)Nc2cc(C(F)(F)F)ccc2Cl)cc1	-3.73
Oc1ccccc1/C=N/Nc1nccnc1Cl	-0.0796
CCN1C(C(=O)Nc2cc(C)on2)=C(O)c2ccccc2S1(=O)=O	24.7
COCCN(C(=O)COC(=O)c1sccc1C)c1c(N)n(Cc2ccccc2)c(=O)[nH]c1=O	15.4
Cc1ccc(Nc2cc(C)nc3nc(C)nn23)c(C)c1	9.08

Compound	hERG current change (%, negative = inhibition) at 10uM [%]
O=C(O)[C@@H](O)c1ccccc1	6.63
CCCCCCc1cc2cc(C(=O)OCC)c(=O)oc2cc1O	23.3
CC(/C=N/n1c(-c2cc(C)[nH]n2)n[nH]c1=S)=C\c1ccccc1	14.7
CCNc1c(NS(=O)(=O)c2ccc(OC)cc2)c(=O)oc2ccccc12	-24.3
O=c1[nH]c(CN2CCN(c3ccccc3)CC2)nc2ccccc12	1.55
COc1ccc(N2CC(C(=O)Nc3nc4ccc(F)cc4s3)CC2=O)c(OC)c1 (stereo not shown)	-56.3
COc1cc2c(cc1OC)C(COc1ccc(F)cc1)N(C(C)=O)CC2 (stereo not shown)	-11.9
Cc1cc(Cn2ccnc2)c(C)c([N+](=O)[O-])c1Cn1ccnc1	-7.19
COc1ccccc1CCNCc1ccc(OC)c(OC)c1OC.O=C(O)C(=O)O	15.5
O=[N+]([O-])c1ccc(Sc2n[nH]c(-c3ccncc3)n2)nc1	14.4
CCOc1ccc(N(CC(=O)NC(C)(C)C)C(=O)c2ccco2)cc1	-1.84
Nc1ccc(S(=O)(=O)Nc2ccc(C(=O)c3ccccc3)cc2)cc1	-2.92
Cc1cc(C)cc(NC(=O)C2C3C=CC4(O3)C2C(=O)N(CCCN2CCCCC2)C4C(=O)NC2CCCCC2)c1 (stereo not shown)	20.7
Cc1ccc(C(=O)c2oc3ccc(Cl)cc3c2NC(=O)CN2CCN(C)CC2)cc1	-74.3
COc1ccc(-n2cc(CN(C)Cc3n[nH]c(=O)[nH]3)c(-c3cccc(F)c3)n2)cc1	-15.4
CCN1CCN(C(=S)c2ccc(-c3ccccc3)cc2)CC1	-15.4
CNCCC(Oc1ccccc1OC)c1ccccc1.Cl (stereo not shown)	-53.5
CCNc1nn2ccccc2c1/C=C(\C#N)C(=O)OCC	-4.06
